Values joined by “and” are separate entries in the source; they are usually repeats but may differ in a detail not shown here. Equal values may be shown once. Records with an inconclusive call do not appear. Where a structure was tested more than once in an assay, its records may differ in their call. Active and inactive are the calls of the source. Rule for the calls, unless noted: active = hit-call score of the fitted dose curve at least 0.9, where 1 is the maximum; inactive = score below 0.9.
How the values were obtained:
[1] = target: Oxysterols receptor LXR-alpha (Homo sapiens) (UniProt Q13133); test: ATG_LXRa_TRANS: Attagene TRANS-FACTORIAL HepG2 Assay for human Liver X Receptor alpha (LXRa) (AID 2282980; active = hit-call score of the fitted dose curve at least 0.9, where 1 is the maximum); conditions: HepG2 Attagene TRANS reporter, LXRa transactivation
Oxysterols receptor LXR-alpha (Homo sapiens), sequence (Q13133 whole entry, looked up, the tested form may be a part): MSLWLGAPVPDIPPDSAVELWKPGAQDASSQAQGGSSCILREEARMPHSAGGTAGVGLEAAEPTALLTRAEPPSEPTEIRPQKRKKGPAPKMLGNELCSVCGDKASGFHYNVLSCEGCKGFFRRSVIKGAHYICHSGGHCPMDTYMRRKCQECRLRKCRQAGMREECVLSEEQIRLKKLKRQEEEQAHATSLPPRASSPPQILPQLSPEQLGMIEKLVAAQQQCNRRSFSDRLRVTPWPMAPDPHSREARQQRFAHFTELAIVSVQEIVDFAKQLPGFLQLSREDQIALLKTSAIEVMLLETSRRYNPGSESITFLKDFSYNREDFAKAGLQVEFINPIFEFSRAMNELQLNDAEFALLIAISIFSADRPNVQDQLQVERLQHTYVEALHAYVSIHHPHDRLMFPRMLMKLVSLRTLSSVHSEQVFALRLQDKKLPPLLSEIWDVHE
Outline: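 In this multiplexed TRANS system, compounds act on HepG2 cells carrying GAL4-UAS reporter units and a receptor-GAL4 fusion for 24 h. Induced reporter RNA is amplified, fluorescently labelled and sized by capillary electrophoresis, with DMSO as baseline.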

[2] = target: Oxysterols receptor LXR-beta (Homo sapiens) (UniProt P55055); test: ATG_LXRb_TRANS: Attagene TRANS-FACTORIAL HepG2 Assay for human Liver X Receptor beta (LXRb) (AID 2282981; active = hit-call score of the fitted dose curve at least 0.9, where 1 is the maximum); conditions: HepG2 Attagene TRANS GAL4-LXRb reporter, mRNA
Oxysterols receptor LXR-beta (Homo sapiens), sequence (P55055 whole entry, looked up, the tested form may be a part): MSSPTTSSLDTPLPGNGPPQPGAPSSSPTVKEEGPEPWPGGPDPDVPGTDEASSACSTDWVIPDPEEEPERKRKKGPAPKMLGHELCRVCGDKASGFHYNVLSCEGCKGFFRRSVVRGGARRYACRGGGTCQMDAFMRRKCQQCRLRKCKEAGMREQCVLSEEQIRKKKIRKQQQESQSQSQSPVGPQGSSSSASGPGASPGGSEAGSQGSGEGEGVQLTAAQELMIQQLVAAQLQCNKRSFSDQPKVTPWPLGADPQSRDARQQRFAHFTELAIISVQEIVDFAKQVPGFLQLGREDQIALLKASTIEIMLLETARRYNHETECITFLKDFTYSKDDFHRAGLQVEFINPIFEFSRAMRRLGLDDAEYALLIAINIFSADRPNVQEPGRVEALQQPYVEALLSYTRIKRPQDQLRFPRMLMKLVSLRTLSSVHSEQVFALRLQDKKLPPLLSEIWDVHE
Outline: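 Cells: HepG2, transiently transfected with GAL4-UAS reporter units plus LXRb-Gal4 fusion. Treatment: 24 h. Detection: reporter mRNA by RT-PCR, 6-FAM labelling, HpaI digestion, capillary electrophoresis.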

[3] = ATG_M_06_TRANS: Attagene TRANS-FACTORIAL HepG2 Assay for M06 Transcription Factor (Internal Marker) (AID 2282983; active = hit-call score of the fitted dose curve at least 0.9, where 1 is the maximum;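 note: reporter transcript level by RT-PCR then capillary electrophoresis fluorescence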); conditions: HepG2 Attagene TRANS M06 internal marker reporter
Outline: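 Internal-marker background readout from a multiplexed TRANS reporter system in HepG2; 24 h dosing; mRNA induction quantified by RT-PCR plus capillary electrophoresis fluorescence; DMSO as negative control and baseline.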

[4] = target: Transcriptional activator Myb (Homo sapiens) (UniProt P10242); test: ATG_Myb_CIS: Attagene CIS-FACTORIAL HepG2 Assay for human Myeloblastosis (Myb) Proto-Oncogene Transcription Factor (AID 2282986); conditions: HepG2 Attagene CIS-FACTORIAL Myb reporter transcription; actives raise or lower the signal
Transcriptional activator Myb (Homo sapiens), sequence (P10242 whole entry, looked up): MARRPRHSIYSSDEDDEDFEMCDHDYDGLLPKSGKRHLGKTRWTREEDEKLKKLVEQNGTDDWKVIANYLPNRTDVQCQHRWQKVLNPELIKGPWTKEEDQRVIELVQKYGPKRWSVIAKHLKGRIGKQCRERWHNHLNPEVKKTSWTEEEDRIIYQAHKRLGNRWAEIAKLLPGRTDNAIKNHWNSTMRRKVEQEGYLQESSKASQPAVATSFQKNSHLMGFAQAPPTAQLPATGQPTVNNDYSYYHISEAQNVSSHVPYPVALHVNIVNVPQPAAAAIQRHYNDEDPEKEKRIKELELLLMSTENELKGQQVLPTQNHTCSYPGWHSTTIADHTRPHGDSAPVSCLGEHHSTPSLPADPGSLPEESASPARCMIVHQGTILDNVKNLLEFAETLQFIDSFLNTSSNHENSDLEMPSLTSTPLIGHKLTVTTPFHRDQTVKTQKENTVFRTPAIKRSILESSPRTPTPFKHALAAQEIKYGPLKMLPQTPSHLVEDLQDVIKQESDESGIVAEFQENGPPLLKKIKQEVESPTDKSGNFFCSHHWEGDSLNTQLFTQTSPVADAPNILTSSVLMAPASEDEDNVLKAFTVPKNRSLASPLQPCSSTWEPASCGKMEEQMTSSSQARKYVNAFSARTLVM
Outline: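 In this HepG2 transient-transfection format, cis-regulated reporter mRNA is quantified 24 h post-dosing by RT-PCR with capillary electrophoresis, fitted bidirectionally to DMSO baseline.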

[5] = target: Nuclear respiratory factor 1 (Homo sapiens) (UniProt Q16656); test: ATG_NRF1_CIS: Attagene CIS-FACTORIAL HepG2 Assay for human Nuclear Respiratory Factor 1 (NRF1) Orphan Gene (AID 2282987); conditions: HepG2 NRF1 cis-element reporter, Attagene multiplex; actives raise or lower the signal
Nuclear respiratory factor 1 (Homo sapiens), sequence (Q16656 whole entry, looked up): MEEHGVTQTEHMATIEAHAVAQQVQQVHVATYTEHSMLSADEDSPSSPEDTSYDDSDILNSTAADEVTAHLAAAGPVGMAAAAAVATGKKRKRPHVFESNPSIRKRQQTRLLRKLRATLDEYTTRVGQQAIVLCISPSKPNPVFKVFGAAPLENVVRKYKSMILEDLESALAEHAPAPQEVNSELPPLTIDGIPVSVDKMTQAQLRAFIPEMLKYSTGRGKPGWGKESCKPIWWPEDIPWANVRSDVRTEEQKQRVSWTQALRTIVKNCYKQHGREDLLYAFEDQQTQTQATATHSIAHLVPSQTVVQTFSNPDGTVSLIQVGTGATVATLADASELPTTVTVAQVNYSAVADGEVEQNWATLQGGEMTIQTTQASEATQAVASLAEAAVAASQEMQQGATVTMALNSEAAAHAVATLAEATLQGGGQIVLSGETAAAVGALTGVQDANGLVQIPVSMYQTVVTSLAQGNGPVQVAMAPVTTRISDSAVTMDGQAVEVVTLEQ
Outline: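 Using DMSO as baseline, gain- or loss-of-signal was fitted for reporter mRNA levels in HepG2 cells transiently transfected with cis-regulated reporter units. Samples were taken 24 h after dosing and read by RT-PCR with capillary electrophoresis.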

[6] = ATG_NFI_CIS: Attagene CIS-FACTORIAL HepG2 Assay for human Nuclear Factor I (NFI) (AID 2282989); conditions: HepG2 cis-regulatory reporter, NFI response element transcription; actives raise or lower the signal
Outline: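 Reporter transcription driven by endogenous transcription factors in HepG2 cells; 24 h treatment. Quantitation by labelled RT-PCR fragments on capillary electrophoresis, gain- or loss-of-signal relative to DMSO.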

[7] = target: Myc proto-oncogene protein (Homo sapiens) (UniProt P01106); test: ATG_Myc_CIS: Attagene CIS-FACTORIAL HepG2 Assay for human Myelocytomatosis (Myc) Proto-Oncogene Transcription Factor (AID 2282990); conditions: HepG2, Attagene cis-reporter transcription factor activity; actives raise or lower the signal
Myc proto-oncogene protein (Homo sapiens), sequence (P01106 whole entry, looked up, the tested form may be a part): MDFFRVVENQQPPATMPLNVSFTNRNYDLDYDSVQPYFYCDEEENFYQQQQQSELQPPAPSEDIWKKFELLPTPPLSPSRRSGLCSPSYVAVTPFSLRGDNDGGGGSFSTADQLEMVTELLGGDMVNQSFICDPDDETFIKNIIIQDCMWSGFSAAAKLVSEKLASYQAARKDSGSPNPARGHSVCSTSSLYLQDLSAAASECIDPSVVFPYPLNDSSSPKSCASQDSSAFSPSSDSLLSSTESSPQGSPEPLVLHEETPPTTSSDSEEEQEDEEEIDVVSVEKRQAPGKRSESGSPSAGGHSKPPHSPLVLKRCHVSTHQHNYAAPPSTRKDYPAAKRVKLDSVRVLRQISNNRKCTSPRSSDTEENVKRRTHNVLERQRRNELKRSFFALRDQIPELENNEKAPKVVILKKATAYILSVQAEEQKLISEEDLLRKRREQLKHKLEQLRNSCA
Outline: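 After 24 h chemical treatment of HepG2 cells carrying multiplexed cis-regulated reporter constructs, reporter transcripts quantified by RT-PCR and capillary electrophoresis of fluorescent fragments. Gain or loss fitted against DMSO baseline.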

[8] = ATG_NF_kB_CIS: Attagene CIS-FACTORIAL HepG2 Assay for human Nuclear Factor Kappa B (NF-kB) (AID 2282991); conditions: HepG2 Attagene cis-factorial NF-kB reporter mRNA; actives raise or lower the signal
Outline: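 Endpoint from a 52-component multiplexed HepG2 reporter panel: cis-regulated transcription units transiently transfected, 24 h dosing, reporter mRNA quantified by RT-PCR and capillary electrophoresis, scored as increase or decrease against DMSO.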

[9] = ATG_NRF2_ARE_CIS: Attagene CIS-FACTORIAL HepG2 Assay for human Nuclear Factor Erythroid 2 Related Factor 2 (NFR2) response to Antioxidant Response Elements (ARE) (AID 2282992); conditions: HepG2 Attagene ARE/NRF2 reporter, transcription factor activity; actives raise or lower the signal;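 for AC50: reporter mRNA level measured by RT-PCR and capillary electrophoresis fluorescence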
Outline: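 Multiplexed reporter mRNA profiling in HepG2 after a 24 h chemical exposure. Curves fitted in both directions relative to DMSO negative control.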

[10] = ATG_Oct_MLP_CIS: Attagene CIS-FACTORIAL HepG2 Assay for human Octamer-Binding Transcription Factor (Oct) (AID 2282993); conditions: HepG2 Attagene cis-factorial Oct reporter, mRNA; actives raise or lower the signal
Outline: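 Transfected HepG2 cells, 24 h treatment. Reporter mRNA quantified by RT-PCR–capillary electrophoresis; bidirectional fitting against DMSO.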

[11] = target: Cellular tumor antigen p53 (Homo sapiens) (UniProt P04637); test: ATG_p53_CIS: Attagene CIS-FACTORIAL HepG2 Assay for human p53 Transcription Factor (AID 2282994); conditions: HepG2 p53 cis-element reporter, Attagene mRNA; actives raise or lower the signal
Cellular tumor antigen p53 (Homo sapiens), sequence (P04637 whole entry, looked up): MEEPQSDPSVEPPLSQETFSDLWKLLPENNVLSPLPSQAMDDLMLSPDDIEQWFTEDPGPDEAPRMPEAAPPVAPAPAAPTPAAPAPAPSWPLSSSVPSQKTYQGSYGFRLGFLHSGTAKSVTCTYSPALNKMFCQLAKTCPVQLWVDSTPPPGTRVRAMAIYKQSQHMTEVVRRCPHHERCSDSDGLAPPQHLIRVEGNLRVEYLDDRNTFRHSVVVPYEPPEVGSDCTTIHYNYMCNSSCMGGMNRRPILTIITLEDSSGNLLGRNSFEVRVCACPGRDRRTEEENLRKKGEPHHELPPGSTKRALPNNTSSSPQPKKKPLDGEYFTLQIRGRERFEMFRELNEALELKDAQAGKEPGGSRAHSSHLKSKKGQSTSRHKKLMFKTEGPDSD
Outline: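 Multiplexed reporter mRNA assay in human HepG2 liver cells; cis-regulated units report endogenous factor activity. Values come from bidirectional curve fitting against DMSO negative control after 24 h treatment.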

[12] = target: human Peroxisome Proliferator-activated Receptor alpha (PPARa), PPARA (gene 5465) (UniProt Q07869); test: ATG_PPARa_TRANS: Attagene TRANS-FACTORIAL HepG2 Assay for human Peroxisome Proliferator-activated Receptor alpha (PPARa) (AID 2283001; active = hit-call score of the fitted dose curve at least 0.9, where 1 is the maximum;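 for AC50: potency for gain of reporter signal over DMSO so agonist or activator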)
human Peroxisome Proliferator-activated Receptor alpha (PPARa), PPARA (gene 5465), sequence (Q07869 whole entry, looked up, the tested form may be a part): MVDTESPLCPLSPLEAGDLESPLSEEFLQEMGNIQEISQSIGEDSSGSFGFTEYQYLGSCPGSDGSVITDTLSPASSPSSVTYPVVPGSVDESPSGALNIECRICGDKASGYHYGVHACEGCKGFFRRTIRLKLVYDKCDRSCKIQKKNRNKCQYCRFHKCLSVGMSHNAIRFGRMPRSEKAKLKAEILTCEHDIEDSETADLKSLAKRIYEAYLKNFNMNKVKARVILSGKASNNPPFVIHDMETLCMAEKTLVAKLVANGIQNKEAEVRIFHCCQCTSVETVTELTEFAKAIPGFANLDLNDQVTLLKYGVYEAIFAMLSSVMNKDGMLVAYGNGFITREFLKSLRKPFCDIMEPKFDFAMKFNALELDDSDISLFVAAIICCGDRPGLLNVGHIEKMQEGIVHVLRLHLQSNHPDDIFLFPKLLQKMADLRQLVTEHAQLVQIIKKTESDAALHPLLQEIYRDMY
Outline: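 Reporter transcripts from GAL4-UAS units in transfected HepG2 were quantified 24 h after dosing. Detection used reverse transcription, PCR, fluorescent primer extension and capillary electrophoresis, with DMSO as baseline.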

[13] = target: Hepatocyte nuclear factor 4-alpha (Homo sapiens) (UniProt P41235); test: ATG_HNF4a_TRANS: Attagene TRANS-FACTORIAL HepG2 Assay for human Hepatocyte Nuclear Factor 4 alpha (HNF4a) (AID 2282982; active = hit-call score of the fitted dose curve at least 0.9, where 1 is the maximum); conditions: HepG2 HNF4a transactivation reporter, mRNA readout
Hepatocyte nuclear factor 4-alpha (Homo sapiens), sequence (P41235 whole entry, looked up): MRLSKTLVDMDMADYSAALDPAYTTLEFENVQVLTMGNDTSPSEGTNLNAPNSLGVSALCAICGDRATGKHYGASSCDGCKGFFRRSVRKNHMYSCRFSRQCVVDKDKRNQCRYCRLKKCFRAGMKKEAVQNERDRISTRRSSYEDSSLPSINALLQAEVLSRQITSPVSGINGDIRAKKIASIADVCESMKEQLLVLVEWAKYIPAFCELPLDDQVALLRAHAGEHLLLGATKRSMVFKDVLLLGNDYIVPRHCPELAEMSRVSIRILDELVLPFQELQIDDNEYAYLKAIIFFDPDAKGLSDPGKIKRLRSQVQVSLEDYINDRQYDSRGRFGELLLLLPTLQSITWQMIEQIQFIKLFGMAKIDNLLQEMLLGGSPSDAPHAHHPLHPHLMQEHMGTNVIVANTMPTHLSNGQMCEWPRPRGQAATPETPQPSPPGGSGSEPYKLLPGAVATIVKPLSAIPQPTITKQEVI
Outline: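 Transfected HepG2 reporter cells are dosed for 24 h; reporter RNA is reverse-transcribed, amplified, fluorescently labelled and HpaI-digested before CE sizing. Positive-direction fit against DMSO.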

[14] = ATG_M_32_TRANS: Attagene TRANS-FACTORIAL HepG2 Assay for M32 Transcription Factor (Internal Marker) (AID 2282984; active = hit-call score of the fitted dose curve at least 0.9, where 1 is the maximum;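 note: transcript level of a background control reporter unit measured by RT-PCR and capillary electrophoresis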); conditions: HepG2 Attagene TRANS M32 internal marker reporter
Outline: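 Using transiently transfected HepG2 cells exposed to test chemicals for 24 h, reporter transcripts are converted to labelled cDNA fragments and quantified by capillary electrophoresis. DMSO defines the activity baseline.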

[15] = target: Nuclear receptor subfamily 4 group A member 2 (Homo sapiens) (UniProt P43354); test: ATG_NURR1_TRANS: Attagene TRANS-FACTORIAL HepG2 Assay for human Nuclear Receptor Related Protein 1 (NURR1) (AID 2282985; active = hit-call score of the fitted dose curve at least 0.9, where 1 is the maximum); conditions: HepG2 Attagene TRANS reporter, mRNA readout
Nuclear receptor subfamily 4 group A member 2 (Homo sapiens), sequence (P43354 whole entry, looked up): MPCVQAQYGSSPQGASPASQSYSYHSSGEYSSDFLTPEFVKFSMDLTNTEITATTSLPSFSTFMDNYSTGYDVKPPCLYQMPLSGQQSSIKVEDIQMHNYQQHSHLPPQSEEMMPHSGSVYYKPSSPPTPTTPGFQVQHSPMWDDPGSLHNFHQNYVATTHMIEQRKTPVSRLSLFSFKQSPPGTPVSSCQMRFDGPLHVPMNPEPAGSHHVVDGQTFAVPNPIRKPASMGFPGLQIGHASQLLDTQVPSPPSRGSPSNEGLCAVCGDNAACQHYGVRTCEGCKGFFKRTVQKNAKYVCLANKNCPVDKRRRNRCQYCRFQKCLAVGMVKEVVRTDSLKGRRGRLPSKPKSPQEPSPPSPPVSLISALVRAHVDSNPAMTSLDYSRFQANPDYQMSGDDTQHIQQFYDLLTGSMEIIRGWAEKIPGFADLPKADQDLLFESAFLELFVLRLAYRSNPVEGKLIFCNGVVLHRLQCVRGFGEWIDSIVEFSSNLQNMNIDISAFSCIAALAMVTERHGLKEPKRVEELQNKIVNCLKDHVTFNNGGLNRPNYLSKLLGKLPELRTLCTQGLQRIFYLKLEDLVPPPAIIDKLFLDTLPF
Outline: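 Cells: HepG2, transiently transfected. Exposure: 24 h. Detection: fluorescence of labelled RT-PCR products separated by capillary electrophoresis; upward fit versus DMSO.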

[16] = BSK_3C_TissueFactor: BioMAP Diversity Plus: 3C Assay for Tissue Factor Biomarker Activity (AID 2282997); conditions: BioMAP 3C HUVEC, tissue factor biomarker readout; actives raise or lower the signal
Outline: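 Endothelial monolayers (human umbilical vein, primary) are dosed, incubated 24 h, and assayed for Tissue Factor by ELISA; DMSO serves as negative control for bidirectional fitting.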

[17] = BSK_3C_uPAR: BioMAP Diversity Plus: 3C Assay for Urokinase-type plasminogen activator receptor (uPAR) Biomarker Activity (AID 2282998); conditions: BioMAP 3C HUVEC, uPAR biomarker ELISA; actives raise or lower the signal
Outline: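 Readout: ELISA for surface uPAR. System: human umbilical vein endothelial primary cells, 24 h after chemical exposure. Analysis: bidirectional fit, DMSO baseline.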

[18] = BSK_3C_VCAM1: BioMAP Diversity Plus: 3C Assay for Vascular cell adhesion molecule 1 (VCAM1) Biomarker Activity (AID 2282999); conditions: BioMAP 3C HUVEC, VCAM1 ELISA, cytokine-stimulated; actives raise or lower the signal
Outline: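 Endothelial cells from human umbilical vein are treated with test chemical. At 24 h, VCAM-1 is measured by ELISA, and responses in either direction are fitted relative to DMSO.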

[19] = BSK_4H_Eotaxin3: BioMAP Diversity Plus: 4H Assay for Eotaxin 3 Biomarker Activity (AID 2283000); conditions: primary human endothelial cells (HUVEC); actives raise or lower the signal
Outline: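 ELISA quantitation of CCL26 (Eotaxin-3) protein from chemically dosed human vascular endothelial cells at 24 h; increases and decreases both scored relative to DMSO-treated baseline.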

Measured: AC50

Cc1cc(Cc2cc(C)cc(C(C)(C)C)c2O)c(O)c(C(C)(C)C)c1
inactive: [1] | [2] | [3] | [8] | [9] | [10] | [11] | [12]
active: [4] 25.6 µM | [5] 180 µM | [6] 25.8 µM | [7] 136 µM

C=CC(=O)OCCC(F)(F)C(F)(F)C(F)(F)C(F)(F)C(F)(F)C(F)(F)C(F)(F)C(F)(F)F
not listed: [3] | [9] | [19]
inactive: all other assays above

O=C(CC(=O)C(F)(F)C(F)(F)C(F)(F)F)c1cccs1
active: [4] 50 µM | [10] 9.28 µM | [16] 29.2 µM and 35.5 µM | [17] 46.7 µM and 30 µM | [18] 45.3 µM and 48.7 µM | [12] 13.3 µM and 14.1 µM
inactive: [1] | [2] | [13] | [3] | [14] | [15] | [4] | [5] | [6] | [7] | [8] | [10] | [11]

Brc1ccc(Oc2ccc(Br)cc2Br)cc1
not listed: [13] | [14] | [16] | [17] | [18] | [19]
inactive: all other assays above

Cc1ccc(N=Nc2c(O)ccc3ccccc23)c(C)c1
active: [9] 1.86 µM | [16] 1.97 µM
not listed: [19]
inactive: all other assays above

C=C(c1ccc(C(=O)O)cc1)c1cc2c(cc1C)C(C)(C)CCC2(C)C
inactive: [1] | [2] | [3] | [14] | [4] | [5] | [6] | [8] | [10]
active: [4] 31 µM | [8] 11.1 µM | [10] 11.1 µM | [12] 33.6 µM

O=C(F)C(F)(F)C(F)(F)C(F)(F)C(F)F
not listed: [16] | [17] | [18] | [19]
inactive: all other assays above

O=CC(F)(F)C(F)(F)C(F)(F)C(F)F
not listed: [7] | [9] | [13] | [16] | [17] | [18] | [19]
inactive: all other assays above

CCO[Si](CCC1CCC2OC2C1)(OCC)OCC (configuration not stated)
not listed: [11] | [13] | [15] | [16] | [17] | [18] | [19]
inactive: all other assays above

O=P(O)(O)CCC(F)(F)C(F)(F)C(F)(F)C(F)(F)C(F)(F)C(F)(F)C(F)(F)C(F)(F)F
not listed: [19]
inactive: all other assays above

CC(=O)Nc1ccc(S(N)(=O)=O)cc1
not listed: [15] | [16] | [17] | [18] | [19]
inactive: all other assays above

OCC1CCC(CO)CC1 (configuration not stated)
not listed: [13] | [14] | [16] | [17] | [18] | [19]
inactive: all other assays above

O=C1OC2(c3ccccc31)c1cc(I)c(O)c(I)c1Oc1c2cc(I)c(O)c1I
inactive: [1] | [2] | [13] | [3] | [14] | [15] | [4] | [5] | [6] | [7] | [9] | [10] | [11] | [12]
active: [15] 25.4 µM | [16] 12 µM | [17] 5.04 µM | [18] 12 µM | [19] 8.42 µM

CCC(C)c1nccnc1OC (configuration not stated)
not listed: [8] | [13] | [15] | [16] | [17] | [18] | [19]
inactive: all other assays above

O=C1c2ccc(O)c(O)c2C(=O)c2c(O)ccc(O)c21
active: [8] 31.1 µM | [9] 6.19 µM | [17] 8.14 µM
not listed: [13] | [14] | [19]
inactive: all other assays above

Reference: PubChem BioAssay (EPA / NIEHS)
